# Measured values reported in PubChem BioAssay (NCATS).
# The source made the active and inactive calls. The call rests on the fitted dose curve; in most records, active means well fitted activation curve with a large enough effect; inconclusive means small, poorly fitted or top-dose-only effect; inactive means no such curve, though single readings can be large or run the other way.
# Molecular target: Cytochrome P450 3A4 (Homo sapiens) (UniProt P08684)
# Experiment: qHTS Assay for Activators of Cytochrome P450 3A4 (AID 885); further: nearly all actives have a fitted effect of over 65% in size
# Details: recombinant CYP3A4, Luciferin-PPXE luminescence, 60 min; series mostly up to 57.1 µM; activity change, positive = activation: at the top concentration
# Method: NIH Molecular Libraries Screening Centers Network [MLSCN]
# NIH Chemical Genomics Center [NCGC]
# The P450 gene superfamily is involved in the metabolism and clearance of xenobiotics. This assay used human CYP3A4 to measure the dealkylation of luciferin-6' phenylpiperazinylyl (Luciferin-PPXE; […]) to luciferin. The luciferin is then measured by luminescence after the addition of a luciferase detection reagent. Luciferin-PPXE concentration in the assay was equal to its KM for CYP3A4. Inhibitors and some substrates limit the production of luciferin, and decrease measured luminescence; activators increase the production of luciferin and luminescence.
# NCGC Assay Protocol Summary:
# Two uL of enzyme and substrate mix (final concentrations: 20nM CYP3A4, 25uM Luciferin-PPXE, 200mM KPO4) were dispensed into a white, solid bottom 1536-well microtiter plate. 23nL of compound was transferred by a pin tool. The plate was incubated at RT for 10 min. Two uL of an NADPH regeneration solution (Promega supplied reagent) was dispensed and the reaction was allowed to continue for 60 min at RT. Then the reaction was stopped by reconstituted luciferin detection buffer. After another 20 min of incubation the plate was read on the ViewLux (Perkin Elmer) at 60 sec exposure and 2x2 binning. This protocol was carried out with Promega-Glo reagents and further information can be found at http://www.promega.com/tbs/tb325/tb325.pdf. Data were normalized to the to AC100 inhibition (57 uM ketoconazole).
# Keywords: P450, CYP2D6, Luciferase, MLSMR, MLSCN, NIH Roadmap, qHTS, NCGC
# Sequence of Cytochrome P450 3A4 (Homo sapiens) (P08684 whole entry, looked up): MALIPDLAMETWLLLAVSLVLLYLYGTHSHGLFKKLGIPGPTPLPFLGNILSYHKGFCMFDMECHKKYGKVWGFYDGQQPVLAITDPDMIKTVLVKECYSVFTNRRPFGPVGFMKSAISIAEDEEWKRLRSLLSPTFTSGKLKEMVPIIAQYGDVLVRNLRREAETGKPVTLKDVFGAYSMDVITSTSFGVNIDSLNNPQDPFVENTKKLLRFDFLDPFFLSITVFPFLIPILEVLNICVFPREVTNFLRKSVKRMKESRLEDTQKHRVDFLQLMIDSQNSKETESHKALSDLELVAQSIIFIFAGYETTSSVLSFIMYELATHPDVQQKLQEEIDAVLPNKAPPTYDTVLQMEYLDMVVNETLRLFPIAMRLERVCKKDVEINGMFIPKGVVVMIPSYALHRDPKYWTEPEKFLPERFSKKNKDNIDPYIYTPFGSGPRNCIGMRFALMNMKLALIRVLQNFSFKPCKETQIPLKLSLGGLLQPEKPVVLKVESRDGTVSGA
SMILES,outcome,"activity change, positive = activation"
COc1cc(N)c(Cl)cc1C(=O)NC1CCN(Cc2ccccc2)CC1,inactive,–
Cc1cc(-c2ccccc2)nnc1NCCN1CCOCC1,–,-51.8% (inactive)
NS(=O)(=O)Cc1noc2ccccc12,–,-42.6% (inactive)
CCN(CC)CCNc1ccc(CO)c2sc3ccccc3c(=O)c12,–,-35% [at 25.6 µM] (inactive)
O=C(CCCN1CC=C(n2c(=O)[nH]c3ccccc32)CC1)c1ccc(F)cc1,–,-36.3% [at 25.6 µM] (inactive)
CN1CCC[C@@H]1CCO[C@](C)(c1ccccc1)c1ccc(Cl)cc1,inactive,–
Cc1c(-c2ccccc2)oc2c(C(=O)OCCN3CCCCC3)cccc2c1=O,–,-54.5% [at 25.6 µM] (inactive)
Nc1ccc(S(=O)(=O)Nc2cnc3ccccc3n2)cc1,–,-32.5% (inactive)
CN(C)CCC[C@@]1(c2ccc(F)cc2)OCc2cc(C#N)ccc21,–,-24.7% (inactive)
CCOC(=O)c1ccc(N)cc1,–,-42.7% (inactive)
O=C1C(CCS(=O)c2ccccc2)C(=O)N(c2ccccc2)N1c1ccccc1 (stereo not drawn),–,-63.5% (inactive)
CC[C@H](c1ccc(O)cc1)[C@@H](CC)c1ccc(O)cc1,–,-82.5% [at 25.6 µM] (inactive)
CCN(CC)CCOC(=O)C(Cc1cccc2ccccc12)CC1CCCO1 (stereo not drawn),–,-81.8% (inactive)
